# PubChem BioAssay AID1347135 (National Center for Advancing Translational Sciences (NCATS), 2019)
# The other results are listed elsewhere or left out. Inconclusive results are not listed. Activity calls are given as the source filed them. The call rests on the fitted dose curve; in most records, active means well fitted inhibition curve with a large enough effect; inconclusive means small, poorly fitted or top-dose-only effect; inactive means flat fitted curve, though single readings scatter.
# Assay: qHTS of pediatric cancer cell lines to identify multiple opportunities for drug repurposing: Orthogonal 3D viability screen for SK-N-SH cells
# Settings: SK-N-SH 3D spheroid viability, PI/Hoechst imaging, 72 h
# Source text: Drug repurposing or repositioning has been offered as a strategy for drug development in oncology programs. This approach has special potential for childhood cancers and other rare or orphan diseases, where the expected return on new drug development has been a disincentive to pharmaceuticals. […] In this project we exploit the poly-pharmacology of drugs to discover new indications via phenotypic screening of a panel of 19 well-characterized cell lines derived from solid tumors seen in children and adolescents. The goal is to identify approved drugs with previously unrecognized anticancer properties that has the potential to reveal new mechanisms and biological processes involved in carcinogenesis or drug resistance. We employed a titration-based paradigm (quantitative high-throughput screening or qHTS), where all compounds were tested at multiple concentrations for their effect on cell viability. Concentration-response curves (CRCs) were derived directly from the primary screen, and both potency and efficacy values were used to identify compounds with robust bioactivity profiles. […] These two assays will be used to validate active compounds and assess the correlation of compound's potency in 2D vs 3D cultures on selected cell lines. Assay Submitter: Nathalia J. Martinez, National Center for Advancing Translational Sciences, National Institutes of Health, Rockville, MD, USA; email: natalia.martinez@nih.gov Shen, M et al. Quantitative high-throughput phenotypic screening of pediatric cancer cell lines identifies multiple opportunities for drug repurposing. Oncotarget 2017 Dec 19;9(4):4758-4772. PMID 29435139.
# The cells were obtained from University of North Carolina (UNC), Pediatric Preclinical Testing Program (PPT), and Coriell Institute (CI). qHTS viability in 3D culture: Cells were assayed in phenol red-free growth media at a density of 1,000 cells/well, with the exception of Daoy, and SH-N-SH which were assayed at 1,500 cells/ well. Thirty muL of cells were dispensed into 384-well, ULA, round bottom plates (Corning) using a Multidrop dispenser. Plates were spun down at 1,000 rpm for 1 min and incubated at 37 degrees C, 5% CO2, under a humidified atmosphere for either 24 (Daoy) or 48 hours (all other cell lines) to allow spheroid formation. Ninety-two nanoliter of compounds and controls (neutral control DMSO or positive control bortezomib at final concentrations of 0.5 µM) were subsequently transferred via GNF Pintool. Plates were sealed using a breathable seal (Diversified Biotech, Dedham, MA) and incubated for 72 hours at 37 degrees C. Spheroid viability was first determined by high-content imaging using Hoechst 33342 and Propidium Iodide (PI, ThermoFisher Scientific), followed by addition of CellTiter-Glo 3D (Promega). Specifically, 3 µL/well of PBS containing a 1:500 dilution of both dyes was dispensed using Multidrop. Dyes were incubated for 1 hour before imaging using the Celigo Image Cytometer. Then, 20 µl of CellTiter-Glo 3D were added per well. Plates were incubated for 30 min at RT on a VWR microplate shaker (300 rpm) and analyzed for luminescence intensity using a ViewLux High-throughput CCD imager equipped with clear filters. Image analysis was done using the Celigo Tumorsphere 1+2+3 application software as previously described. […] The data were exported to Excel, and the average fluorescent intensities were used to calculate the ratio of PI over Hoechst, which was used to quantify viability. […]
row,Compound,Potency
1,CC[C@H]1CN2CCc3cc(OC)c(OC)cc3[C@@H]2C[C@@H]1C[C@H]1NCCc2cc(OC)c(OC)cc21,72.2 nM (active)
2,COC(=O)Nc1nc2ccc(Sc3ccccc3)cc2[nH]1,1620 nM (active)
3,CC(NCc1ccc2c(c1)nc(NC(=O)c1ccc(-c3cn[nH]c3)s1)n2CC(C)(C)O)C(C)(C)C (stereo not given),204 nM (active)
4,CC1(C)O[C@@H]2C[C@@H]3[C@H]4C[C@@H](F)C5=CC(=O)C=C[C@]5(C)[C@@]4(F)[C@@H](O)C[C@]3(C)[C@]2(C(=O)CO)O1,456 nM (active)
5,CC[C@]1(O)C[C@@H]2CN(CCc3c([nH]c4ccccc34)[C@@](C(=O)OC)(c3cc4c(cc3OC)N(C)[C@H]3[C@@](O)(C(=O)OC)[C@H](OC(C)=O)[C@]5(CC)C=CCN6CC[C@]43[C@@H]65)C2)C1,90.9 nM (active)
